Data published in PubChem BioAssay (NCI).
The panel holds about 79,000 compounds, 15% with a hit somewhere; the sample as a whole holds those more often. No stated cut-off is given here; in the data, active means growth inhibition above about 70%; inactive means the rest.

Tests used:
[1] = NCI Yeast Anticancer Drug Screen. Data for the rad50 strain (AID 155);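 further: 0% = growth of vehicle-only cultures of the same strain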; settings: S. cerevisiae rad50 strain growth inhibition; at 50.0 µM; hits give high values
How it was run: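 Growth of the mutant yeast was measured after compound exposure and referenced to vehicle-treated cultures.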

[2] = NCI Yeast Anticancer Drug Screen. Data for the mec2-1 strain (AID 157); settings: S. cerevisiae mec2-1 strain, at 50.0 µM, hits give high values
How it was run: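 Using mec2-1 yeast: add compound, measure growth, express inhibition versus vehicle-treated cultures.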

[3] = NCI Yeast Anticancer Drug Screen. Data for the sgs1 mgt1 strain (AID 161);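 further: 0% = growth of cultures given vehicle only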; settings: S. cerevisiae sgs1 mgt1 strain, at 50.0 µM, hits give high values
How it was run: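 Growth of a repair-deficient yeast mutant was monitored after compound treatment and expressed as inhibition relative to vehicle-treated cultures.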

[4] = NCI Yeast Anticancer Drug Screen. Data for the cln2 rad14 strain (AID 165);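 further: 0% = growth equal to vehicle treated cultures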; settings: S. cerevisiae cln2 rad14 strain, at 50.0 µM, hits give high values
How it was run: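 Yeast strain cln2 rad14, bearing defects in cell cycle control and DNA repair, serves as the test system; values reflect growth inhibition compared with vehicle.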

[5] = NCI Yeast Anticancer Drug Screen. Data for the bub3 strain (AID 167); settings: S. cerevisiae bub3 mutant strain, at 50.0 µM, hits give high values
How it was run: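 Whole-cell yeast assay. The mutant strain was incubated with compounds, and growth inhibition was determined by comparison with vehicle-treated cells.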

[6] = NCI Yeast Anticancer Drug Screen. Data for the mlh1 rad18 strain (AID 175); settings: S. cerevisiae mlh1 rad18 strain growth inhibition; at 50.0 µM; hits give high values
How it was run: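 Steps: expose repair-defective yeast to compound; measure growth; express inhibition against vehicle-treated controls.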

Measured: growth inhibition

Cc1ccc(-n2cc(-c3ccc(Cl)cc3)c3c2N=CN2NC(c4cccs4)=NC32)cc1 (stereo not given)
inactive: [1] -32.8% | [2] -5.8% | [3] -18.9% | [4] 5.5% | [5] -16.7% | [6] -17.3%

NNC(=O)c1csnn1
inactive: [1] -24.6% | [2] -22.6% | [3] -24.5% | [4] -25.4% | [5] -23.6% | [6] -7%

COc1cc(NC(C)=O)c2nccnc2c1
inactive: [1] -16.4% | [2] -21.6% | [3] 0.1% | [4] -20.6% | [5] -0.95% | [6] -14.2%

COC(=O)C(O)C(O)C(O)C(O)C(=O)OC (stereo not given)
inactive: [1] 2.2% | [2] 17.4% | [3] 10.8% | [4] -5.65% | [5] 11.2% | [6] 13.3%

c1ccc(-c2nc3ncncc3[nH]2)cc1
inactive: [1] 7% | [2] -10.3% | [3] -7.65% | [4] -13.8% | [5] -3.45% | [6] -5.6%

Cn1cc(-n2[nH]c(=O)n(-c3ccccc3)c2=O)c(=O)n(C)c1=O
inactive: [1] -50% | [2] 8.2% | [3] -1.1% | [4] -21.3% | [5] 16.1% | [6] 13.3%

CC(C)C1CCC(=O)CC1
inactive: [1] 9.9% | [2] 0.35% | [3] -1% | [4] -12.2% | [5] 0.75% | [6] -4.9%

CCN(c1ccccc1)c1nsc(Cl)n1
inactive: [1] -3.25% | [2] -10.8% | [3] -15.9% | [4] -9.4% | [5] 8.25% | [6] -16%

COC(=O)CCc1c(C)[nH]c(C(=O)OC(C)(C)C)c1C
inactive: [1] -9.45% | [2] 9.3% | [3] -10.9% | [4] 14.9% | [5] -4.05% | [6] -3.05%

C[S+](C)CC(=O)c1ccccc1O
inactive: [1] -2.55% | [2] -9.7% | [3] 2.2% | [4] -62.4% | [5] 3.4% | [6] -0.6%

CCC(C)CN1C(=O)NC(C)(Cc2ccccc2)C1=O (stereo not given)
inactive: [1] 18.6% | [2] 1.25% | [3] 1.15% | [4] 16.8% | [5] 7.85% | [6] 4.25%

CCCNC(C)C(C)O (stereo not given)
inactive: [1] -5.9% | [2] -16.4% | [3] -24.1% | [4] -16.3% | [5] -4.75% | [6] -10.9%

Nc1cccc2ncccc12
inactive: [1] 0.6% | [2] -9.95% | [3] -13.5% | [4] -30% | [5] -1.95% | [6] -19.9%

CS(=O)CC1OC2OC3C(CO)OC(OC4C(CO)OC(OC5C(CO)OC(OC6C(CO)OC(OC7C(CO)OC(OC8C(CO)OC(OC1C(O)C2O)C(O)C8O)C(O)C7O)C(O)C6O)C(O)C5O)C(O)C4O)C(O)C3O (stereo not given)
inactive: [1] -1.9% | [2] -17.4% | [3] -8.55% | [4] -21.4% | [5] -8% | [6] 10.2%

CN(C)N=Nc1c(Cl)cccc1Cl
inactive: [1] 3.35% | [2] 26.7% | [3] -6.6% | [4] -13% | [5] 2.35% | [6] 7.75%

ClC(Cl)(Cl)CC(Br)c1ccccc1 (stereo not given)
inactive: [1] -1.55% | [2] -8.8% | [3] 7.55% | [4] -22.9% | [5] -6.9% | [6] 2.25%

CCOC(=O)N1C2CC=CCC1C1(c3ccccc3)OC2(c2ccccc2)c2ccccc21
inactive: [1] -16.7% | [2] -3.95% | [3] -4.6% | [4] 5.05% | [5] -1.05% | [6] -24.1%

COc1ccc(C(=O)NC(=S)Nc2cccc([N+](=O)[O-])c2)cc1
inactive: [1] -7.3% | [2] 29.9% | [3] 35.5% | [4] -21.6% | [5] 24.6% | [6] 27.7%

COc1ccc(CCN2C(=O)C(=O)N(c3ccc([N+](=O)[O-])cc3)C2=O)cc1OC
inactive: [1] 22.6% | [2] 1.45% | [3] -13.3% | [4] 8.6% | [5] 0.95% | [6] 8.55%

Cc1c([N+](=O)[O-])cc2c(c1[N+](=O)[O-])C(C(C)C)CCC2(C)C (stereo not given)
inactive: [1] -1.5% | [2] -25.2% | [3] 9.65% | [4] 29.2% | [5] -40.4% | [6] -5%
